Assay results published in ChEMBL document CHEMBL3988442, “University of Dundee, Small-Polar-MMV Screening Library” (2021).
About 1,000 (1.4%) of roughly 69,000 compounds showed an effect of 50% or more. What follows is part of a selection rich in strong results, with near analogues and random picks from the rest.

Test system: Leishmania donovani
Assay: Leishmania intramacrophage assay
Assay type: functional, organism-based
Set-up: scale not given: in the data most compounds retested in dose-response had high values

With Cc1nccn1CCCN1CCCC(c2ccccc2)C1 (configuration not stated) the “Percent Effect” value (30.3 µM, […]) was 72.11%.

In the case of Cc1cnn(CCNCc2c(C)nn(-c3ccccc3)c2C)c1, the “Percent Effect” value (30.3 µM, […]) is reported as -2.378%.

With CC(C)c1nc(C(=O)N2C[C@H](C(C)C)[C@@H](N)C2)cs1 the “Percent Effect” value (30.3 µM, […]) was 39.61%.

For COCCn1nc(C(=O)N2CCN(C)CC2C)ccc1=O (configuration not stated), the “Percent Effect” value (30.3 µM, […]) was 4.243%.

CCCc1nnsc1C(=O)NCC1CCN(c2ccccn2)CC1 was tested, and the “Percent Effect” value (30 µM, 30.03 µM) was 33.4%.

In the case of CCCc1nnsc1C(=O)NCC1CCN(c2ncccn2)CC1, the “Percent Effect” value (30.3 µM, […]) is reported as 10.89%.

Cc1nnsc1C(=O)NCC1CCN(c2ccccn2)CC1 was tested, and the “Percent Effect” value (30.3 µM, […]) was 51.71%.

COCC(C)NC(=O)c1cc(C)n(-c2cccc(OC)c2)c1C (configuration not stated) was tested, and the “Percent Effect” value (30 µM) was 9.783%.

With CCNc1cc2c(nn1)CCN(C(=O)c1ccsc1)C2 the “Percent Effect” value (30 µM) was 18.6%.

In the case of COc1ccc(C)cc1CNC(=O)C1=NN(c2ccccc2)C(=O)CN1, the “Percent Effect” value (30.3 µM, […]) is reported as 34.24%.

For COc1ccccc1CNC(=O)C1=NN(c2ccc(C)cc2)C(=O)CN1, the “Percent Effect” value (30 µM, 30.03 µM) was 61.91%.

With COc1ncccc1CNC(=O)C1=NN(c2ccccc2)C(=O)CN1 the “Percent Effect” value (30.3 µM, […]) was -11.09%.

For COCc1ccc(CNC(=O)C2=NN(c3ccccc3)C(=O)CN2)cc1, the “Percent Effect” value (30 µM, 30.03 µM) was 41.01%.

COc1ccc(CNC(=O)C2=NN(c3ccc(C)cc3)C(=O)CN2)cc1 was tested, and the “Percent Effect” value (30.3 µM, […]) was 51.58%.

For N#Cc1ccc(CNC(=O)C2=NN(c3ccccc3)C(=O)CN2)cc1, the “Percent Effect” value (30.3 µM, […]) was 17.15%.

With COC(=O)N1CCCC(C(=O)Nc2nc(C)c(SC)s2)C1 (configuration not stated) the “Percent Effect” value (30.3 µM, […]) was 9.664%.

CCC(CNC(=O)c1nc(=O)[nH][nH]1)Oc1cccc(C(F)(F)F)c1 (configuration not stated) was tested, and the “Percent Effect” value (30.3 µM, […]) was 11.69%.

For Cc1noc(C)c1CNCc1nn(-c2ccccc2)c2c1CCC2, the “Percent Effect” value (30.3 µM, […]) was -2.831%.

With CC(C)COc1cccc(-c2nc3c([nH]2)CCNC3)c1 the “Percent Effect” value (30.3 µM, […]) was 95.75%.

With C/N=C1\c2cc3cc(OC)ccc3n2CCN1Cc1ccccc1.O=C(O)C(F)(F)F the “Percent Effect” value (30.3 µM, […]) was 57.81%.

In the case of COc1c(C2CCCN2C(=O)c2c[nH]c3ncccc23)c(C)nn1C (configuration not stated), the “Percent Effect” value (30 µM, 30.03 µM) is reported as -19.02%.

In the case of Nc1nccnc1C(=O)N(Cc1ccccc1O)CC1CCCO1 (configuration not stated), the “Percent Effect” value (30.3 µM, […]) is reported as -0.1848%.

For Cc1sc2c(C3CCCNC3)nc(Nc3cccc(F)c3)n2c1C.Cl (configuration not stated), the “Percent Effect” value (30.3 µM, […]) was 8.436%.

With CC(NC(=O)c1ccnn1C)c1ccc(OCC2CC2)c(F)c1 (configuration not stated) the “Percent Effect” value (30.3 µM, […]) was 27.82%.

With Cc1c(-c2ccccc2)nc2c(c(C)c(C)n2CCN(C)C)c1N the “Percent Effect” value (30.3 µM, […]) was 99.06%.

CCNC(=O)C1CCCN(c2ccc3ccc(F)cc3n2)C1 (configuration not stated) was tested, and the “Percent Effect” value (30.3 µM, […]) was 4.617%.

For COc1ncccc1C(=O)N1CCC2(CC1)CC(OC)CO2.O=C(O)C(F)(F)F (configuration not stated), the “Percent Effect” value (30.3 µM, […]) was 56.73%.

COCCN1CCC(Nc2ccc(C#N)cc2F)CC1 was tested, and the “Percent Effect” value (30.3 µM, […]) was 26.49%.

In the case of Cc1nc(COC(=O)c2cccc3c2OCCO3)cs1, the “Percent Effect” value (30.3 µM, […]) is reported as -13.85%.

In the case of c1nc2c(c(NC3COC4(CCCC4)C3)n1)CCNCC2 (configuration not stated), the “Percent Effect” value (30.3 µM, […]) is reported as -7.058%.

CN(C)C[C@@H]1CN(Cc2ccccc2C#N)C[C@@H]1CO was tested, and the “Percent Effect” value (30.3 µM, […]) was -11.66%.

For Clc1ccc2nc(N3CCC(NCCCC4CCOC4)CC3)sc2c1 (configuration not stated), the “Percent Effect” value (30.3 µM, […]) was 61.31%.

In the case of Cc1ccc(CN2CCc3nc(C(C)C)nc(O)c3CC2)s1, the “Percent Effect” value (30.3 µM, […]) is reported as 14.32%.

CNC(=O)c1nc(CC(=O)Nc2cccc(C(F)(F)F)c2)no1 was tested, and the “Percent Effect” value (30.3 µM, […]) was -13.79%.

COc1ccc(OC)c(Nc2nc3c(C)nn(C)c3c(=O)n2C)c1 was tested, and the “Percent Effect” value (30.3 µM, […]) was 46.31%.

COCCN1CCCCC12CC(=O)N(c1ccccc1OC)C2.O=C(O)C(F)(F)F (configuration not stated) was tested, and the “Percent Effect” value (30.3 µM, […]) was 20.15%.

For O=C(c1cocn1)N1CCC2(CC1)CC(OCC1CC1)CO2 (configuration not stated), the “Percent Effect” value (30.3 µM, […]) was 52.58%.

In the case of Cc1csc(CCNC(=O)N2CCC(NC(=O)OC(C)(C)C)CC2)n1, the “Percent Effect” value (30.3 µM, […]) is reported as -5.066%.

For O=C(c1cc(-c2cn[nH]c2)nc2cc(F)ccc12)N1CCS(=O)(=O)CC1, the “Percent Effect” value (30.3 µM, […]) was 4.667%.

For CCc1cc(NCCCc2nc(C)no2)nc(-c2ccncc2)n1, the “Percent Effect” value (30.3 µM, […]) was -6.6%.

Cc1cc(C(=O)N2C[C@@H]3[C@@H](CN(C)CCc4ccccn4)[C@@H]3C2)c(C)o1 was tested, and the “Percent Effect” value (30.3 µM, […]) was -26.53%.

For COc1ccc(C(CNS(=O)(=O)c2cn(C)nc2C)N2CCCC2)cc1.Cl (configuration not stated), the “Percent Effect” value (30.3 µM, […]) was 23.75%.

In the case of O=C(O)C(F)(F)F.O=C([C@H]1CN(CCc2ccccc2)C[C@H]2OCC[C@@H]12)N1CCCO1, the “Percent Effect” value (30 µM, 30.03 µM) is reported as 22.49%.

N#CC1(C(=O)N2CCOC(c3ccc(F)cc3)C2)CCCCC1 (configuration not stated) was tested, and the “Percent Effect” value (30.3 µM, […]) was 33.91%.

In the case of CNC(=O)CN1CCC(OCc2ccc(Cl)c(Cl)c2)CC1, the “Percent Effect” value (30.3 µM, […]) is reported as 23.39%.

With Cc1cccc2c1N(C)C(=O)C21CC(=O)Nc2c1cnn2C(C)(C)C (configuration not stated) the “Percent Effect” value (30.3 µM, […]) was -18.37%.

In the case of CN(C)c1ncccc1CNS(=O)(=O)c1cc(F)cc(F)c1, the “Percent Effect” value (30 µM) is reported as 13.05%.

COc1ccc(S(=O)(=O)NCc2cccnc2N(C)C)cc1F was tested, and the “Percent Effect” value (30 µM, 30.03 µM) was 58.31%.

In the case of COc1ccc(S(=O)(=O)NCc2cccnc2N(C)C)cc1, the “Percent Effect” value (30 µM) is reported as 27.65%.

CN(C)c1ncccc1CNS(=O)(=O)c1ccc(F)c(F)c1 was tested, and the “Percent Effect” value (30 µM) was 32.33%.

CCOC(=O)c1ccc(S(=O)(=O)NCc2cccnc2N(C)C)cc1 was tested, and the “Percent Effect” value (30 µM) was 21.62%.

For CCOc1ccc(S(=O)(=O)NCc2cccnc2N(C)C)cc1, the “Percent Effect” value (30 µM, 30.03 µM) was 61.25%.
